Reference: PubChem BioAssay AID1159580 (chemical genetic matrix, 2015)
Out of some 5,500 compounds screened, about 2,000 (36%) were called active. Another 18% or so got no clear call; they are omitted. Cut-off read from the data, not from the text of the source: active = normalized growth mostly below about 0.91 (no sharp cut-off); inconclusive = no clear call, values can overlap the other calls; inactive = mostly above about 0.92. Some of the results follow.

Test: chemical genetic growth profiling, strain panel (AID 1159580);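 note: tested at 20 µM; growth read once vehicle control cultures reached saturation at 30 °C; 1 = growth at the plate median or of vehicle wells; lower values mean less growth of the strain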
Details: S. cerevisiae deletion strains, growth OD
[1] = locus YAL013W, strain DEP1, stronger effect = lower value
[2] = locus YDR150W, strain NUM1, stronger effect = lower value
[3] = locus YGR078C, strain PAC10, stronger effect = lower value
[4] = locus YJR075W, strain HOC1, stronger effect = lower value
[5] = locus YMR263W, strain SAP30, stronger effect = lower value
[6] = locus YNL153C, strain GIM3, stronger effect = lower value
[7] = locus YPL241C, strain CIN2, stronger effect = lower value
[8] = locus YAL040C, strain CLN3, stronger effect = lower value
[9] = locus YCL061C, strain MRC1 (second series), stronger effect = lower value
[10] = locus YDR363W, strain ESC2, stronger effect = lower value
[11] = locus YER002W, strain NOP16, stronger effect = lower value
[12] = locus YNL175C, strain NOP13, stronger effect = lower value
[13] = locus YNL197C, strain WHI3, stronger effect = lower value
[14] = locus YNL224C, strain SQS1, stronger effect = lower value
[15] = locus YOR083W, strain WHI5 (second series), stronger effect = lower value
[16] = locus YMR307W, strain GAS1, stronger effect = lower value

Measured: normalized growth

Cc1ccc(N=Cc2cccs2)cc1Cl
inactive: [1] 1.01 | locus YBR229C, strain ROT2, stronger effect = lower value 0.998 | locus YCL061C, strain MRC1, stronger effect = lower value 1.03 | locus YDL101C, strain DUN1, stronger effect = lower value 1 | [2] 0.982 | locus YEL061C, strain CIN8, stronger effect = lower value 1 | [3] 1 | locus YHR030C, strain SLT2, stronger effect = lower value 1.04 | locus YHR087W, strain rtc3, stronger effect = lower value 0.999 | locus YJR043C, strain POL32, stronger effect = lower value 1.02 | [4] 1.01 | locus YKL190W, strain CNB1, stronger effect = lower value 0.998 | locus YLR039C, strain RIC1, stronger effect = lower value 0.991 | locus YLR058C, strain SHM2 (second series), stronger effect = lower value 1.01 | locus YLR085C, strain ARP6, stronger effect = lower value 1.05 | locus YLR262C, strain YPT6, stronger effect = lower value 1 | locus YML094W, strain GIM5, stronger effect = lower value 1 | locus YMR219W, strain ESC1, stronger effect = lower value 0.998 | [5] 1 | locus YNL128W, strain TEP1, stronger effect = lower value 1 | [6] 1 | locus YNL298W, strain CLA4 (second series), stronger effect = lower value 1.04 | locus YNL322C, strain KRE1, stronger effect = lower value 1.01 | locus YNR030W, strain Alg12, stronger effect = lower value 1.02 | locus YOL006C, strain TOP1, stronger effect = lower value 1.06 | locus YPL055C, strain LGE1, stronger effect = lower value 1 | [7] 1.05 | locus YPR135W, strain CTF4, stronger effect = lower value 1.01

O=C(O)CC1CCCc2ccccc2C1O (configuration not stated)
inactive: [1] 1.01 | [8] 1.09 | [9] 0.999 | [10] 1.02 | [11] 1.01 | [5] 0.997 | [6] 1 | [12] 1.01 | [13] 1.01 | [14] 1.01 | [15] 1.02

C[C@]12CCC(=O)C=C1CC[C@@H]1[C@@H]2CC[C@@]2(C)[C@H]1CC[C@]2(O)C(=O)CO
inactive: [1] 1.02 | [8] 1 | [9] 0.994 | [2] 0.994 | [10] 0.948 | [11] 0.98 | [4] 1 | [16] 1.01 | [6] 0.938 | [12] 0.969 | [13] 0.975 | [14] 0.992 | [15] 0.966 | [7] 1

CC(=O)[C@@]1(O)CC[C@H]2[C@@H]3CCC4=CC(=O)CC[C@]4(C)[C@H]3CC[C@@]21C
inactive: [1] 0.961 | [8] 0.947 | [9] 0.985 | [2] 1 | [10] 0.996 | [11] 0.967 | [3] 0.975 | locus YGR229C, strain SMI1, stronger effect = lower value 1.01 | [4] 0.984 | [16] 0.979 | [12] 0.97 | [13] 0.966 | [14] 0.957 | [15] 1.03
